{"source": "PubChem BioAssay (EPA / NIEHS)", "note": "“And” between values parts separate entries of the source, which are not always exact repeats. Equal values may be shown once. The source made the active and inactive calls. How the source made its calls: active means hit-call score of the fitted dose curve at least 0.9, where 1 is the maximum; inconclusive means response in the unintended direction; inactive means score below 0.9."}
{"test_system": "DIO2 (gene 1734)", "test": "CCTE_GLTED_hDIO2: CCTE's human Deiodinase 2 (DIO2) Inhibition Assay, Great Lakes Toxicology and Ecology Division (GLTED) Lab (AID 2284050)", "procedure": "CCTE_GLTED_hDIO2 is a cell-free, single-readout assay designed to test the inhibitory activity of chemicals toward human iodothyronine Deiodinase type 2 (DIO2) enzyme. Enzyme is incubated in presence of test chemical for 3 hours during which uninhibited enzyme liberates free iodide from substrate. Free iodide is measured in a second step using the Sandell-Kolthoff method.CCTE_GLTED_hDIO2 is the assay component measured from the CCTE_GLTED_hDIO2 assay. It is designed to make measurements of enzyme activity, a form of enzyme reporter, as detected with absorbance signals by spectrophotometry.Data from the assay component CCTE_GLTED_hDIO2 was analyzed into 1 assay endpoint. This assay endpoint, CCTE_GLTED_hDIO2, was analyzed in the positive analysis fitting direction relative to DMSO as the negative control and baseline of activity. Using a type of enzyme reporter, loss-of-signal activity can be used to understand changes in the enzymatic activity as they relate to the gene DIO2. Furthermore, this assay endpoint can be referred to as a primary readout, because the performed assay has only produced 1 assay endpoint. To generalize the intended target to other relatable targets, this assay endpoint is annotated to the 'deiodinase' intended target family, where the subfamily is 'deiodinase Type 2'.\nHuman deiodinase type 2 (hDIO2) assay, developed at Great Lakes Toxicology and Ecology Division (GLTED) within the EPA's Center for Computational Toxicology and Exposure (CCTE), is designed to test the chemicals' ability to inhibit DIO2. Assay is based on iodide release measured by the Sandell-Kolthoff method and is run in 96-well plate format with assay plates run in triplicate (n=3). The method used for the deiodinase assay was largely based on Renko et al. (2012, 2015). These works describe the utilization of the SK reaction to measure deiodinase-liberated iodide in a 96-well-plate format. The SK reaction is based on the reduction of the yellow-colored cerium IV to the non-colored cerium III by arsenic, with the rate of this reaction increased in the presence of iodide in a concentration-dependent manner (Sandell and Kolthoff, 1937). Iodinated test chemicals can interfere as competitive inhibitors, or if the stock chemical has contaminating free-iodide present. Other chemicals, e.g.: nitrite, iron, and thiocyanate can interfere with the Sandell-Kolthoff reaction (see Sandell and Kolthoff, 1937)."}
{"smiles": "CC(C)(C)CC(C)(C)c1ccc(O)cc1", "AC50": "105 µM (active)"}
{"smiles": "O=C(O)C(F)(F)C(F)(F)C(F)(F)C(F)(F)C(F)(F)C(F)(F)C(F)(F)C(F)(F)C(F)(F)C(F)(F)F", "AC50": "50 µM (active) and 53.2 µM (active)"}
{"smiles": "O=C1C(Cl)=C(Cl)C(=O)c2ccccc21", "AC50": "26.8 µM (active)"}
{"smiles": "CCCCCCCCc1ccc(O)cc1", "AC50": "151 µM (active)"}
{"smiles": "O=C1C2(Cl)C3(Cl)C4(Cl)C(Cl)(Cl)C5(Cl)C3(Cl)C1(Cl)C5(Cl)C24Cl", "note": "(configuration not stated)", "AC50": "28.3 µM (active)"}
{"smiles": "CC(C)(c1ccccc1)c1ccc(O)c(C(C)(C)c2ccccc2)c1", "AC50": "91.9 µM (active)"}
{"smiles": "Clc1ccc(COC(Cn2ccnc2)c2ccc(Cl)cc2Cl)cc1", "note": "(configuration not stated)", "AC50": "95.2 µM (active)"}
{"smiles": "CC12CC1(C)C(=O)N(c1cc(Cl)cc(Cl)c1)C2=O", "note": "(configuration not stated)", "outcome": "inactive"}
{"smiles": "C=CC(=O)OCCCCCC(C)C", "AC50": "21.1 µM (active)"}
{"smiles": "CC(C)(c1ccc(OCC2CO2)cc1)c1ccc(OCC2CO2)cc1", "note": "(configuration not stated)", "AC50": "3.76 µM (active)"}
{"smiles": "Cl/C=C\\C[N+]12CN3CN(CN(C3)C1)C2", "outcome": "inactive"}
{"smiles": "CCC(C)(C)c1ccc(O)c(C(C)(C)CC)c1", "AC50": "79 µM (active)"}
